# Measured values as given in PubChem BioAssay.
# For some of these results: Measured potencies and affinities stand elsewhere. The source made the active and inactive calls.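 The calls were made as follows, unless noted: active = primary screen activator hit with a dose response curve and TRPC4 channel activation at any tested dose; inactive = no activation, no dose response, or not a primary hit.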
# What was measured:
# [1] = tested on: TRPC4 beta (transient receptor potential cation channel C4), mouse; assay: TRPC4 cation channel opening, retest – cell-based, Fluo4 calcium, HEK293 TRPC4beta/mu-opioid, duplicates, 10 µM, confirmation (AID 2426;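 active = fluorescence ratio normalized to control raised more than 50% in primary screen plus both repeat runs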;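 as to activation: percent rise of integrated ratio over buffer wells lacking compound which define 0%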); conditions: Fluo4 calcium fluorescence, at 10 µM; stronger effect = higher value
# [2] = tested on: transient receptor potential cation channel C4 beta (TRPC4), mouse; assay: TRPC4 cation channel opening, second retest – cell-based, second round, Fluo4, HEK293 TRPC4beta/mu-opioid, 1 µM, confirmation (AID 2461;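 active = primary screen active and over 50% activation in each of two duplicate runs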); conditions: Fluo4 calcium fluorescence, at 1 µM; stronger effect = higher value
# [3] = tested on: TRPC4 (transient receptor potential cation channel C4 beta), mouse; assay: potentiation of DAMGO EC20 TRPC4 response – cell-based, second round, Fluo-4, HEK293 TRPC4beta/mu-opioid, 1 µM, confirmation (AID 2554;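 active = primary screen hit whose fluorescence ratio, in both repeats, exceeds the weak agonist control mean by 3 SD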); conditions: DAMGO EC20, Fluo-4 calcium flux, at 1 µM; stronger effect = higher value
# [4] = tested on: TRPC4 beta (transient receptor potential cation channel C4), mouse; assay: potentiation of DAMGO EC20 TRPC4 response – cell-based, Fluo-4, HEK293 TRPC4beta/mu-opioid, confirmation (AID 2555;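 active = primary screen hit whose calcium fluorescence ratio, in both repeats, exceeds the weak agonist control mean by 3 SD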); conditions: DAMGO EC20, Fluo-4 calcium flux, at 10 µM; stronger effect = higher value
# [5] = target: Short transient receptor potential channel 4 (Mus musculus) (UniProt Q9QUQ5); assay: blockers of DAMGO-evoked TRPC4 calcium flux – cell-based, Fluo4, HEK293 TRPC4beta/mu-opioid, confirmation (AID 2636;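 active = calcium signal cut by more than 3 SD below the full-agonist control yet still positive, in both repeats and the earlier primary screen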); conditions: at 10 µM; stronger effect = higher value
# Sequence of Short transient receptor potential channel 4 (Mus musculus) (Q9QUQ5 whole entry, looked up): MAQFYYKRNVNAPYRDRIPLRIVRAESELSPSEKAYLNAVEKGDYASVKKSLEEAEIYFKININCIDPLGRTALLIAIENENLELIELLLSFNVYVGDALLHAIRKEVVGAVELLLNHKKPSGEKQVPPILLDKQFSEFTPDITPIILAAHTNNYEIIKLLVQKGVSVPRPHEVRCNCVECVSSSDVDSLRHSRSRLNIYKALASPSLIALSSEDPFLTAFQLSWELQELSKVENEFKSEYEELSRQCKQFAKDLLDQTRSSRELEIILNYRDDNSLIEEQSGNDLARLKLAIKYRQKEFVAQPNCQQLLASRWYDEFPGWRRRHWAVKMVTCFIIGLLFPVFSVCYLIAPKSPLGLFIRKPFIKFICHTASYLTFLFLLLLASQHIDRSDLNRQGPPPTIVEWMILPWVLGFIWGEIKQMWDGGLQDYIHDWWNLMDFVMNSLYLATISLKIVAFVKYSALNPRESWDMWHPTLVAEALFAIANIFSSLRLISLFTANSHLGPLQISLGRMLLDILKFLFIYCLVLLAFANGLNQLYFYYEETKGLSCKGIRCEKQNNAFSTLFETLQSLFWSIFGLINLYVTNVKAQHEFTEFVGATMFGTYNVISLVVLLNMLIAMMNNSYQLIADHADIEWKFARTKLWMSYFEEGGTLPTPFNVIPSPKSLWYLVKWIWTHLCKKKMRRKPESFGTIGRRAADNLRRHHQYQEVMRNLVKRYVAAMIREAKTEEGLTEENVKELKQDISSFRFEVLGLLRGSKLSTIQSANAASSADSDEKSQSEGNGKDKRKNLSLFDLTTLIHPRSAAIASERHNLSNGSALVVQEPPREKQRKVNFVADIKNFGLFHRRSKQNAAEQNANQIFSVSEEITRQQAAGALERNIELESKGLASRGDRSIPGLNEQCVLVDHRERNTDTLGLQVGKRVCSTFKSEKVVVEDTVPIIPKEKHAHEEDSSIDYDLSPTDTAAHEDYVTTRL
# [6] = target: Short transient receptor potential channel 4 (Mus musculus) (UniProt Q9QUQ5); assay: blockers of DAMGO-evoked TRPC4 calcium flux – cell-based, second round, Fluo4, HEK293 TRPC4beta/mu-opioid, 1 µM, confirmation (AID 2637;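 active = calcium signal ratio cut to more than 3 SD under the fully stimulated control mean yet still positive, in both repeats and the primary screen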); conditions: at 1 µM; stronger effect = higher value
# [7] = target: Short transient receptor potential channel 4 (Mus musculus) (UniProt Q9QUQ5); assay: calcium entry via TRPC4 opening agents – cell-based, HEK293 TRPC4/mu-opioid, Fluo-4 calcium, dose response (AID 434937)
# [8] = target: Short transient receptor potential channel 4 (Mus musculus) (UniProt Q9QUQ5); assay: potentiation of DAMGO-evoked TRPC4 calcium signal – cell-based, HEK293 TRPC4/mu-opioid, Fluo-4 calcium, EC20 DAMGO, dose response (AID 434941;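 active = earlier screen potentiator hit that boosts the TRPC4 ion channel at some dose, with a dose response; inactive = no potentiation, no dose response, or not a prior hit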;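 also: calcium entry triggered by an EC20 dose of DAMGO at the co-expressed mu-opioid receptor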)
# [9] = target: Short transient receptor potential channel 4 (Mus musculus) (UniProt Q9QUQ5); assay: block of DAMGO-driven TRPC4 calcium entry – cell-based, HEK293 TRPC4/mu-opioid, Fluo-4 calcium, dose response (AID 434942;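 active = primary screen inhibitor hit that blocks the TRPC4 channel at some tested dose, yielding a dose curve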)
# [10] = target: Short transient receptor potential channel 6 (Mus musculus) (UniProt Q61143); assay: TRPC6 blockade by TRPC4 inhibitor hits – cell-based, HEK293, membrane potential dye, duplicate, selectivity assay for TRPC4 inhibitor project, confirmation (AID 434948;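 active = active in primary screen and both duplicates, each dropping signal beyond three positive-control SD with fluorescence still positive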); conditions: HEK293 TRPC6, membrane potential dye fluorescence, at 10 µM, stimulated with maximal-effect acetylcholine; stronger effect = higher value
# Sequence of Short transient receptor potential channel 6 (Mus musculus) (Q61143 whole entry, looked up): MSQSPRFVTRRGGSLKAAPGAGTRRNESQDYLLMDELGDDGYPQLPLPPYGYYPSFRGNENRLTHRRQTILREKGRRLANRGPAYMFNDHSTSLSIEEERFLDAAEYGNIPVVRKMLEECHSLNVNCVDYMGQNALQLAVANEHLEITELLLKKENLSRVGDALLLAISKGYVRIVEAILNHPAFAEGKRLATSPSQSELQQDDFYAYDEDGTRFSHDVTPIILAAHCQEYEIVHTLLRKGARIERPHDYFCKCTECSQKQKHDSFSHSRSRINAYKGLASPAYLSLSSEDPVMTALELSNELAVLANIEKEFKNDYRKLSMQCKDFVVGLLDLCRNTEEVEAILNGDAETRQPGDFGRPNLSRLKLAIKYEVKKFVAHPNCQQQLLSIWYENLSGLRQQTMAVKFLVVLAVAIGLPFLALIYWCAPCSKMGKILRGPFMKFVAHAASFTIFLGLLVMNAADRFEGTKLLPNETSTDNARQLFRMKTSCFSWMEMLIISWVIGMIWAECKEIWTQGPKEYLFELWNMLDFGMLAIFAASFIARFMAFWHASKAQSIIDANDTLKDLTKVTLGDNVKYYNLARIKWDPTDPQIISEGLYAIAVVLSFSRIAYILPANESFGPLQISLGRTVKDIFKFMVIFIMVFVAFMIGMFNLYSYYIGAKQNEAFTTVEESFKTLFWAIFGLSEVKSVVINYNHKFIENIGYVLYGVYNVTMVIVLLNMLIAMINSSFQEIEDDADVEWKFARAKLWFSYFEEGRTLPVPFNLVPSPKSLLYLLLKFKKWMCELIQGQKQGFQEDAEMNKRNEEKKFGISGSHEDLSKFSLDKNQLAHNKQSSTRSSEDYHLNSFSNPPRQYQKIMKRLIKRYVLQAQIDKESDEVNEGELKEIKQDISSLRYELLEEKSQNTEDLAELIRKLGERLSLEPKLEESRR
# [11] = target: Short transient receptor potential channel 6 (Mus musculus) (UniProt Q61143); assay: TRPC6 opening by TRPC4 activator hits – cell-based, HEK293, membrane potential dye, duplicate, selectivity assay for TRPC4 activator project, confirmation (AID 434950;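 active = membrane potential signal rise above negative control mean plus 3 SD in both duplicates, also active in the earlier TRPC4 screen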;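 as to activation: 0% = buffer only wells and 100% = acetylcholine maximal-effect wells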); conditions: HEK293 TRPC6, membrane potential fluorescence, at 10 µM; activation: stronger effect = higher value; outcome: activation
# [12] = target: Short transient receptor potential channel 6 (Mus musculus) (UniProt Q61143); assay: positive modulators of mouse TRPC6 channel – HEK293 cells, membrane potential dye, duplicate, selectivity assay for TRPC4 potentiator project, confirmation (AID 434952;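 active = compound raising the membrane signal above positive-control mean plus 3 SD in both repeats, and a primary screen hit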); conditions: HEK293 TRPC6, membrane potential dye fluorescence, at 10 µM, maximal acetylcholine added after compound; stronger effect = higher value
# [13] = target: Short transient receptor potential channel 4 (Mus musculus) (UniProt Q9QUQ5); assay: calcium flux activators in TRPC4/5HT1a cells, counter-screen for TRPC4 activator project, cell-based, second counter screen, HEK293 TRPC4/5HT1a, Fluo-4 (AID 434977;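 active = calcium signal rise above buffer-control mean plus 5 SD in both duplicates, and also a hit in the primary screen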); conditions: Fluo-4 calcium flux, at 10 µM; stronger effect = higher value
# [14] = serotonin-gated TRPC4 signal block – cell-based, second counter screen, HEK293 TRPC4/5HT1a, Fluo-4, counter-screen for TRPC4 inhibitor project, confirmation (AID 434978;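 active = primary screen active whose calcium signal fell more than 3 SD beyond the full-serotonin control mean in both duplicate plates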;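 also: serotonin given first at submaximal then at maximal dose after compound preincubation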); conditions: Fluo-4 calcium flux, at 10 µM, serotonin added to trigger calcium flux; stronger effect = higher value
# [15] = tested on: TRPC4 (mouse), co-expressed with 5HT1a in HEK293; assay: enhancement of serotonin-evoked TRPC4 response – cell-based, second counter screen, HEK293 TRPC4/5HT1a, Fluo-4, counter-screen for TRPC4 potentiator project, confirmation (AID 434979;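 active = signal rise over 3 SD above mean of control wells given weak agonist, in both repeats and first screen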); conditions: Fluo-4 calcium flux, at 10 µM, serotonin added at its EC20 dose; stronger effect = higher value
# [16] = nonspecific calcium rise without TRPC4 – cell-based, HEK293 mu-opioid receptor line, counter-screen for TRPC4 activator project, confirmation (AID 449723;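 active = hit in primary screen, with calcium signal over 5 SD above buffer well mean in both duplicates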;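 also: counter screen cells carry the mu-opioid receptor alone and lack TRPC4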); conditions: HEK293 mu-opioid cells, Fluo-4 calcium fluorescence, at 10 µM; stronger effect = higher value
# [17] = nonspecific potentiation of DAMGO calcium response – cell-based, HEK293 mu-opioid receptor line, counter-screen for TRPC4 allosteric potentiator project, confirmation (AID 449724;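 active = calcium signal rise more than 3 SD above the low-dose agonist control mean, in both duplicate plates and the primary screen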); conditions: HEK293 mu-opioid receptor cells, Fluo-4 calcium flux, at 10 µM, compound added before EC20 DAMGO stimulus; stronger effect = higher value
compound,measurement,setting,value
O=[N+]([O-])c1cccc(CSc2nnc(Cc3ccccc3)n2-c2ccc(F)cc2)c1,outcome,[1],inactive
same,outcome,[2],inactive
same,outcome,[3],inactive
same,outcome,[4],inactive
same,outcome,[5],inactive
same,outcome,[6],inactive
same,outcome,[7],inactive
same,outcome,[8],inactive
same,outcome,[9],inactive
same,outcome,[10],inactive
same,outcome,[11],inactive
same,outcome,[12],inactive
same,outcome,[13],inactive
same,outcome,[14],inactive
same,outcome,[15],inactive
same,outcome,[16],inactive
same,outcome,[17],inactive
CCOc1cc(/C=C2\CN(CC)C/C(=C\c3ccc(O)c(OCC)c3)C2=O)ccc1O,outcome,[1],inactive
same,outcome,[2],inactive
same,outcome,[3],inactive
same,outcome,[4],inactive
same,outcome,[5],inactive
same,outcome,[6],inactive
same,outcome,[7],inactive
same,outcome,[8],inactive
same,outcome,[9],inactive
same,outcome,[10],inactive
same,outcome,[11],inactive
same,outcome,[12],inactive
same,outcome,[13],inactive
same,outcome,[14],inactive
same,outcome,[15],inactive
same,outcome,[16],inactive
same,outcome,[17],inactive
CCOC(=O)C1C(=O)C=C(c2ccc(C)cc2)CC1c1cccc([N+](=O)[O-])c1 (stereo unspecified),outcome,[1],inactive
same,outcome,[2],inactive
same,outcome,[3],inactive
same,potentiation,[4],46% (active)
same,outcome,[5],inactive
same,outcome,[6],inactive
same,outcome,[7],inactive
same,outcome,[8],inactive
same,outcome,[9],inactive
same,outcome,[10],inactive
same,outcome,[11],inactive
same,outcome,[12],inactive
same,outcome,[13],inactive
same,outcome,[14],inactive
same,potentiation,[15],38.9% (active)
same,outcome,[16],inactive
same,outcome,[17],inactive
CCCN(C(=O)COC(=O)C12CCC(=O)N1c1ccccc1S2)c1c(N)n(Cc2ccccc2)c(=O)[nH]c1=O (stereo unspecified),outcome,[1],inactive
same,outcome,[2],inactive
same,outcome,[3],inactive
same,outcome,[4],inactive
same,inhibition,[5],52% (active)
same,outcome,[6],inactive
same,outcome,[7],inactive
same,outcome,[8],inactive
same,outcome,[9],inactive
same,outcome,[10],inactive
same,activation,[11],28% (active)
same,outcome,[12],inactive
same,outcome,[13],inactive
same,outcome,[14],inactive
same,outcome,[15],inactive
same,outcome,[16],inactive
same,outcome,[17],inactive
Cc1ccc(C(=O)NNC(=O)C2CSC3(C)CCC(=O)N23)cc1 (stereo unspecified),outcome,[1],inactive
same,outcome,[2],inactive
same,outcome,[3],inactive
same,outcome,[4],inactive
same,outcome,[5],inactive
same,outcome,[6],inactive
same,outcome,[7],inactive
same,outcome,[8],inactive
same,outcome,[9],inactive
same,outcome,[10],inactive
same,outcome,[11],inactive
same,outcome,[12],inactive
same,outcome,[13],inactive
same,outcome,[14],inactive
same,potentiation,[15],7.03% (active)
same,outcome,[16],inactive
same,outcome,[17],inactive
CCN(CC)c1ccc(CNc2nc3ccccc3n2CCN2CCCCC2)cc1,activation,[1],109% (active)
same,outcome,[2],inactive
same,outcome,[3],inactive
same,outcome,[4],inactive
same,outcome,[5],inactive
same,outcome,[6],inactive
same,outcome,[7],inactive
same,outcome,[8],inactive
same,outcome,[9],inactive
same,outcome,[10],inactive
same,outcome,[11],inactive
same,outcome,[12],inactive
same,outcome,[13],inactive
same,outcome,[14],inactive
same,outcome,[15],inactive
same,outcome,[16],inactive
same,outcome,[17],inactive
CCOC(=O)c1c(C)n(C)c2ccc(OCC(O)CNCCc3ccccc3)cc12 (stereo unspecified),outcome,[1],inactive
same,outcome,[2],inactive
same,outcome,[3],inactive
same,outcome,[4],inactive
same,outcome,[5],inactive
same,outcome,[6],inactive
same,outcome,[7],inactive
same,outcome,[8],inactive
same,outcome,[9],inactive
same,outcome,[10],inactive
same,outcome,[11],inactive
same,outcome,[12],inactive
same,outcome,[13],inactive
same,outcome,[14],inactive
same,outcome,[15],inactive
same,outcome,[16],inactive
same,outcome,[17],inactive
O=c1[nH]ncc(N2CCN(Cc3ccccc3)CC2)c1Cl,outcome,[1],inactive
same,outcome,[2],inactive
same,outcome,[3],inactive
same,outcome,[4],inactive
same,outcome,[5],inactive
same,outcome,[6],inactive
same,outcome,[7],inactive
same,outcome,[8],inactive
same,outcome,[9],inactive
same,outcome,[10],inactive
same,outcome,[11],inactive
same,outcome,[12],inactive
same,outcome,[13],inactive
same,outcome,[14],inactive
same,outcome,[15],inactive
same,outcome,[16],inactive
same,outcome,[17],inactive
